Experimental findings from PubChem BioAssay are described below.

The inhibition is the change of the read-out against control, counted positive when it falls.

Assay [1] is described as follows: yeast TOR pathway RPL19A-GFP modulators, primary screen, cell-based, S. cerevisiae, multiplex flow cytometry (AID 1862).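 Further: lower values mimic rapamycin by blocking the RPL19A rise seen in DMSO cells.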 The settings on record: S. cerevisiae RPL19A-GFP strain, flow cytometry fluorescence, 3 h; at 10 µM; stronger effect = lower value. On the technique in general: A flow cytometer gives signals particle by particle.
Assay [2] in a line: modulators of MEP2-GFP levels in yeast, primary screen, S. cerevisiae, multiplex flow cytometry (AID 1867;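 active means GFP response, as percent of the DMSO control, above the screen-wide mean plus 3 SD, about 139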;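 further: median GFP channel fluorescence of barcode-gated MEP2-GFP cells measured by flow cytometry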). The note with it: S. cerevisiae MEP2-GFP strain, 3 h, at 10 µM, stronger effect = higher value, 100% means same as DMSO wells.
Assay [3] in a line: modulators of CIT2-GFP expression in yeast, primary screen, S. cerevisiae, GFP fusion, multiplex flow cytometry (AID 1870;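 active means percent response above a set limit, the screen-wide mean plus 3 SD, cut at about 130% in these data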;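 further: barcoded CIT2-GFP strain pooled with four other GFP strains with rapamycin as positive control; median GFP fluorescence per well over plate mean of DMSO wells so 100% = DMSO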). The settings on record: 3 h, at 10 µM, stronger effect = higher value.
A short description of assay [4]: modulators of LAP4-GFP expression in yeast, primary screen, S. cerevisiae, multiplex flow cytometry (AID 1873;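 active means GFP signal, as percent of the solvent control, above the screen mean plus 3 SD, about 149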). The settings on record: 3 h, at 10 µM, stronger effect = higher value.
A short description of assay [5]: modulators of AGP1-GFP expression in yeast TOR pathway, primary screen, cell-based, multiplex flow cytometry, S. cerevisiae (AID 1887;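 active means GFP signal above the screen-wide mean plus 3 SD, that is over about 124.5% of the solvent control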;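 further: AGP1-GFP fusion strain of S. cerevisiae within a five-strain barcoded multiplex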). The note with it: 3 h, at 10 µM, stronger effect = higher value.
A short description of assay [6]: inhibitors of CD8+ T cell-vesicle binding, pilot screen, LFA-1/ICAM-1 modulator project, MLPCN validation set, flow cytometry (AID 2523;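 active means response below a set limit, under 55% cells CD8-positive and vesicle-bound, and CD8 cells' 90th-percentile brightness under 279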;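 on vesicle binding response: mean PE anti-B7-1 fluorescence of CD8+ cells relative to row control; 100% = QL9-loaded vesicles with DMSO vehicle in the same plate row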). The settings on record: 2C mouse CD8+ T cells, at 7 µM, stronger effect = lower value; double positive events: measured here: CD8+/vesicle+ event percentage.
The target of assay [7] is Integrin beta-1 (Homo sapiens) + Integrin alpha-4 (Homo sapiens) (UniProt P13612+P05556). In words: inhibition of HUTS-21 binding to VLA-4, pilot screen, VLA-4 allosteric modulator project, U937 cells, HUTS-21 mAb, flow cytometry, validation set (AID 2674;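 active means inhibition above 50%, about 3 SD of the validation set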;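 further: antibody binding induced by the VLA-4 ligand LDV present at three times its Kd; 0% = LDV ligand with antibody and no compound and 100% = antibody without LDV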). The note with it: HUTS-21 LIBS mAb binding, at 6.7 µM, stronger effect = higher value, binding induced by LDV ligand.
Sequence of Integrin beta-1 (Homo sapiens) + Integrin alpha-4 (Homo sapiens) (P05556 whole entry, looked up): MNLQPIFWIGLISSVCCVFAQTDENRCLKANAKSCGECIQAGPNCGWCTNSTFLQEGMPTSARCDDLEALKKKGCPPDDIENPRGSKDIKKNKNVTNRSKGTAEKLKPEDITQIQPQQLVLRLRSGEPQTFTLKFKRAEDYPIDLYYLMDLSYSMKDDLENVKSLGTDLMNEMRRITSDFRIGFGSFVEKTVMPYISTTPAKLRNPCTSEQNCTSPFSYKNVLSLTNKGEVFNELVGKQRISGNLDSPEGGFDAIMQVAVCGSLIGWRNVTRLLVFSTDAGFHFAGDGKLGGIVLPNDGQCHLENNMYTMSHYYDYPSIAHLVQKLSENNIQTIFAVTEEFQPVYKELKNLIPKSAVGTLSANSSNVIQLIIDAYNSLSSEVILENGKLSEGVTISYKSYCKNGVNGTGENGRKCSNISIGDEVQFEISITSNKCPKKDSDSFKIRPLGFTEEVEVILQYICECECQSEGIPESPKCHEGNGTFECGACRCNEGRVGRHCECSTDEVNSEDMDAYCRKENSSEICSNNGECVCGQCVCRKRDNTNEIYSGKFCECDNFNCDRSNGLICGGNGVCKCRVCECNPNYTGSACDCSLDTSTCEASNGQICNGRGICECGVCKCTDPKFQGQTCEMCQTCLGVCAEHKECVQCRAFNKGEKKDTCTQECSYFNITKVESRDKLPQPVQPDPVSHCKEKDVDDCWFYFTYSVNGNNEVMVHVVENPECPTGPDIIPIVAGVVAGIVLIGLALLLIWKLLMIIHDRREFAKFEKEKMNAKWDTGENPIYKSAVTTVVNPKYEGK
Sequence of Integrin beta-1 (Homo sapiens) + Integrin alpha-4 (Homo sapiens) (P13612 whole entry, looked up): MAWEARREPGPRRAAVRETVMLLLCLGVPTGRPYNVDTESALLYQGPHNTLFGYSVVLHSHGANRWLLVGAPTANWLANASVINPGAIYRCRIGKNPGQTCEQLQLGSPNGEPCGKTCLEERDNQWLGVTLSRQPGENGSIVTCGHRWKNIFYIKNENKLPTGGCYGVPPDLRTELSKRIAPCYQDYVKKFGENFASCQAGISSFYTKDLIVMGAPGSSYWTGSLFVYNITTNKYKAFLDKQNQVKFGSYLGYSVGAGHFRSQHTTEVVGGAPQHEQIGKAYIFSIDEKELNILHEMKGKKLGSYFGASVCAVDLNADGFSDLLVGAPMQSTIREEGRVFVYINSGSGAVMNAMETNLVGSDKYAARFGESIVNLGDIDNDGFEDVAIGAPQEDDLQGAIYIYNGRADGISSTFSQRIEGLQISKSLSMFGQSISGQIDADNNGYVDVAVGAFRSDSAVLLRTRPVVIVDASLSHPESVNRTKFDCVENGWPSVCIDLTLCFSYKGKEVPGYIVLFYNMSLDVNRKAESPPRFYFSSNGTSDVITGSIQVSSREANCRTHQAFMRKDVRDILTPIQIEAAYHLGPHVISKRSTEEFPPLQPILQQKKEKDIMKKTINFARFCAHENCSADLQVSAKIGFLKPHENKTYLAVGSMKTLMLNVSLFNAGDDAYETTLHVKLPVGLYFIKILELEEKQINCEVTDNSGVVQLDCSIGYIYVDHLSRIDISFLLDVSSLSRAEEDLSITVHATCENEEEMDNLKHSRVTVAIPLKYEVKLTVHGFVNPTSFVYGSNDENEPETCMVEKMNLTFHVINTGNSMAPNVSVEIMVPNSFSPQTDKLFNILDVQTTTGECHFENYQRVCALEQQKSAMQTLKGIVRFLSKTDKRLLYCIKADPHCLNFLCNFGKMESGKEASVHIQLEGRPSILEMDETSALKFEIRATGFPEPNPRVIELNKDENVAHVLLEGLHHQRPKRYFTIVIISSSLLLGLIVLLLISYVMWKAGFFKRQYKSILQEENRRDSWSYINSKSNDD
The nature of assay [8]: superoxide lowering in aged yeast cells, pilot screen, validation compound set (AID 2706;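 active means superoxide response below 65% of plate, a cut near 3 SD across the whole screen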;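 further: yeast exposed to compound for one week at 30 degrees C before staining; 100% = mean of all compound wells on the same plate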). The note with it: S. cerevisiae aging, superoxide DHE fluorescence; at 10 µM; stronger effect = lower value.
For assay [9], the target named is Beta-adrenergic receptor kinase 1 (Homo sapiens) (UniProt P25098). Put plainly: GRK2 binders displacing RNA aptamer, biochemical, validation, human GRK2, bead flow cytometry (AID 488806;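 active means aptamer binding inhibition above 30%, about 3 SD of noise from non-fluorescent compounds; inactive means inhibition at or below 30%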). The note with it: bead-bound GRK2, FAM-aptamer displacement, at 10 µM, stronger effect = higher value.
Sequence of Beta-adrenergic receptor kinase 1 (Homo sapiens) (P25098 whole entry, looked up): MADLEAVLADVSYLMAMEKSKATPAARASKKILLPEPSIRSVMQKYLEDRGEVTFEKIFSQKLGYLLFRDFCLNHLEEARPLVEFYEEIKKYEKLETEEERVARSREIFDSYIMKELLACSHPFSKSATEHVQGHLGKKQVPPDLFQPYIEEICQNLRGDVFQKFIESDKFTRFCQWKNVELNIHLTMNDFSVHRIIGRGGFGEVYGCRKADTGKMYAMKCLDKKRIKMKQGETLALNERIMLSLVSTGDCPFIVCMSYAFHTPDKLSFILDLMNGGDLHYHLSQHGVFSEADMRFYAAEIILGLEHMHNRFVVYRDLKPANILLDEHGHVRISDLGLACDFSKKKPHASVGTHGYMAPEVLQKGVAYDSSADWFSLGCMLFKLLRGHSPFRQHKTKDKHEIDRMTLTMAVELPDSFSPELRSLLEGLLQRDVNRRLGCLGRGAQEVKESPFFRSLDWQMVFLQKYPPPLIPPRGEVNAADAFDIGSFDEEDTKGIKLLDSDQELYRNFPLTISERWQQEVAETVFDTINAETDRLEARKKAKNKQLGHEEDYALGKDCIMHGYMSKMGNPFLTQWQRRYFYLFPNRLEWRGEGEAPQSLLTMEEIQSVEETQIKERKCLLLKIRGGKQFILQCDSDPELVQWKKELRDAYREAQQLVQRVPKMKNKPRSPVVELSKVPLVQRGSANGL
The target in assay [10] is Beta-2 adrenergic receptor (Homo sapiens) (UniProt P07550). Put plainly: beta2AR agonists driving receptor internalization, pilot screen, cell-based, FAP fluorogen, flow cytometry, validation set (AID 504459;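 active means percent response above 42, roughly 3 SD of non-fluorescent test compounds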;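 further: agonist-driven loss of surface beta2AR via internalization measured by FAP dye flow cytometry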). The settings on record: Am2.2-beta2AR cells, FAP surface receptor flow cytometry; at 10 µM; stronger effect = higher value.
Sequence of Beta-2 adrenergic receptor (Homo sapiens) (P07550 whole entry, looked up): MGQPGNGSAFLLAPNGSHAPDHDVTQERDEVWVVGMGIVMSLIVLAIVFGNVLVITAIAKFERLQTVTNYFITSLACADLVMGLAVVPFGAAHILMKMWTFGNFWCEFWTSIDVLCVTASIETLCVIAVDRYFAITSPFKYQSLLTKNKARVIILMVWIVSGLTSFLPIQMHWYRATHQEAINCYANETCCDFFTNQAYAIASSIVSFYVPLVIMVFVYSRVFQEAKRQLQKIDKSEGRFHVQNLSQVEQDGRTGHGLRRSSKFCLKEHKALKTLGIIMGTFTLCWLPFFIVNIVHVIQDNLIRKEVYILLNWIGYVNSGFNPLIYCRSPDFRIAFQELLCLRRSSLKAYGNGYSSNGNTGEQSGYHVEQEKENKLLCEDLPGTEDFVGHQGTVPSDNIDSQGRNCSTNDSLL
For assay [11], the target named is AP-2 complex subunit beta (Homo sapiens) (UniProt P63010). In words: inhibitors of arrestin peptide binding to AP2, pilot screen, biochemical, validation set, GST-AP2 beads, flow cytometry (AID 504541;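 active means inhibition above 54%, about 3 SD of non-fluorescent compounds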;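 further: AP2 carries R879A mutation and is captured from E. coli lysate; bead-bound FITC arrestin peptide fluorescence measuring arrestin peptide binding to AP2; 0% = DMSO wells and 100% = excess unlabeled arrestin peptide control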). The note with it: FITC arrestin peptide, at 10 µM, stronger effect = higher value, AP2 beta2 appendage fragment, R879A mutant.
Sequence of AP-2 complex subunit beta (Homo sapiens) (P63010 whole entry, looked up, the tested form may be a part, one chain of several): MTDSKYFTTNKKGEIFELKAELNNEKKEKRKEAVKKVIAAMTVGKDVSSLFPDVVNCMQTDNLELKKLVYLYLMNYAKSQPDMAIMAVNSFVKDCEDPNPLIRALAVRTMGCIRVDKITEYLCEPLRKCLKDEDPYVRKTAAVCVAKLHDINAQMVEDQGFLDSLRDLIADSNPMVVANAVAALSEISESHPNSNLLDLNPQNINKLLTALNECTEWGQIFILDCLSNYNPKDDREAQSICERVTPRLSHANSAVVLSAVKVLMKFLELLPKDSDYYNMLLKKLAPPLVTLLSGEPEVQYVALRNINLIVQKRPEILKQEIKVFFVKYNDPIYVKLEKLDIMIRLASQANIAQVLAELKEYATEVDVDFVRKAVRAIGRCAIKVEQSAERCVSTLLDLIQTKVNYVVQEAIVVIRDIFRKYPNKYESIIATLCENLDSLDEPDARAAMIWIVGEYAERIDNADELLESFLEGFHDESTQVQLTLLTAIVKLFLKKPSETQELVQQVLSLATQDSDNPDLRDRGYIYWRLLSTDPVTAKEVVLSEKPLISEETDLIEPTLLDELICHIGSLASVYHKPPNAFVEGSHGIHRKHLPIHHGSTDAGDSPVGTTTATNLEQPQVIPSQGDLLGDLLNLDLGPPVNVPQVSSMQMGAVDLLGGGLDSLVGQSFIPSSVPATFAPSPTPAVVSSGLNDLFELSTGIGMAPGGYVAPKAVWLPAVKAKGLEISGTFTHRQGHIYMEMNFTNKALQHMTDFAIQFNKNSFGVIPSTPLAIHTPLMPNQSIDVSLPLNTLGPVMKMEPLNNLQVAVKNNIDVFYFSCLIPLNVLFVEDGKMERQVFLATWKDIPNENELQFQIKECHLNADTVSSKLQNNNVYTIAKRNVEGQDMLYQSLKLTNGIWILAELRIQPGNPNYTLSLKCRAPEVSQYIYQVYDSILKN
A short description of assay [12]: yeast V-ATPase proton transport modulators, S. cerevisiae, pHLuorin, HTS validation (AID 504600; in the data active means response above about 15%;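 further: plate controls were DMSO for no effect and reference compound for full effect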). The settings on record: S. cerevisiae pHLuorin cytosolic pH, at 10 µM, stronger effect = higher value.
The test system of assay [13] is anti-desmoglein-3 scFv antibody binding to human DSG3. Put plainly: inhibitors of anti-DSG3 scFv binding to DSG3, pilot screen, biochemical, validation compound set, bead-based, flow cytometry (AID 588368;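 active means binding below the plate cutoff, the plate median minus 3 SD, with a reading above zero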;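 further: signal is the median channel fluorescence of bead-bound GFP antibody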). The settings on record: Protein G beads, DSG3-Fc, scFv-GFP binding, at 10 µM, stronger effect = lower value.
Assay [14] can be described thus: inhibitors of fungal efflux pumps CDR1, CDR2, MDR1, pilot screen, validation compound set, multiplex, phenotypic (AID 588506;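 active means efflux inhibition above 0.42, the validation set average plus 4 SD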;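 further: Nile Red retained in cells so higher fluorescence means more efflux inhibition; 0 = negative control wells and 1 = enniatin B 25 µM full block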). The note with it: S. cerevisiae pump-expressing triplex, Nile Red efflux flow cytometry; at 10 µM; stronger effect = higher value; the pumps come from Candida albicans.
For assay [15], the target named is ATP-binding cassette sub-family B member 6 (Homo sapiens) (UniProt Q9NP58). Put plainly: ABCB6 transporter inhibitors, pilot screen, K562-ABCB6 cells, flow cytometry, validation set (AID 588550;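 active means inhibition above the screen-wide mean plus 3 SD, about 51%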;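 further: 0% = DMSO wells and 100% = benzethonium chloride 70 µM positive control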). The note with it: K562-ABCB6 porphyrin accumulation, 1 h, at 10 µM, stronger effect = higher value.
Sequence of ATP-binding cassette sub-family B member 6 (Homo sapiens) (Q9NP58 whole entry, looked up): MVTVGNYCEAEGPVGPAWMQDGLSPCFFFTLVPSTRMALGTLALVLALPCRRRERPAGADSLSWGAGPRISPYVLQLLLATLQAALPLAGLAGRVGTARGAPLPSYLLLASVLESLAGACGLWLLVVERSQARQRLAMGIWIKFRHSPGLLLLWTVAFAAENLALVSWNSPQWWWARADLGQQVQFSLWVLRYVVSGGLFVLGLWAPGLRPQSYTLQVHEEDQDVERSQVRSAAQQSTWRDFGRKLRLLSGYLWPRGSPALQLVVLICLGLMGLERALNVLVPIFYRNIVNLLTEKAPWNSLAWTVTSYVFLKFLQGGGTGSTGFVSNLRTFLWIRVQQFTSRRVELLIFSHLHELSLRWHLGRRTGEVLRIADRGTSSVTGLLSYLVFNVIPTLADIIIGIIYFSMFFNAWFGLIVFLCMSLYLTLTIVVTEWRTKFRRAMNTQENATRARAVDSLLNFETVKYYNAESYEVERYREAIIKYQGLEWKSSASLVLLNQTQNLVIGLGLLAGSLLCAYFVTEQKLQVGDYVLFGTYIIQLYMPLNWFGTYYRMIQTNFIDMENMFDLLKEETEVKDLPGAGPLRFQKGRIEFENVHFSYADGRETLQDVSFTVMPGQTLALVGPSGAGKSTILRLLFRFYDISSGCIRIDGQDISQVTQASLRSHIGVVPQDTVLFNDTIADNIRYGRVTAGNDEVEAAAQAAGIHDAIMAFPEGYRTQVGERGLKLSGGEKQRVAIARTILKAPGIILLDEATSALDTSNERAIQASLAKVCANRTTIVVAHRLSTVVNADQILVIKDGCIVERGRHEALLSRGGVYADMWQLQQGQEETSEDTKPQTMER
Assay [16] can be described thus: promoters of myeloid differentiation in arrested cells, primary screen, cell-based, GFP/MAC1 double positive, flow cytometry, validation set (AID 588685;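 active means differentiation response of at least 50%, scaled between solvent and reference control, from cells with both markers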;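 further: compound exposure lasts four days before antibody staining and flow analysis; 0% = DMSO wells and 100% = 5 µM fulvestrant positive control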). The note with it: ER-HoxA9 marrow cells, stronger effect = higher value, normalized: vehicle 0, fulvestrant 100.

Results filed as inconclusive are left out. Activity calls are given as the source filed them. Unless noted, no stated cut-off is given here; in the data, active means percent of DMSO control GFP below about 86%; inactive means the rest, inconclusive results apart.

Turning to `CC(=O)Oc1ccc2c(=O)c(Oc3ccccc3[N+](=O)[O-])coc2c1`, in assay [1], the percent of DMSO control GFP is 99.8% (inactive). The GFP response vs DMSO in assay [2] was 131% (inactive); in assay [4], 78.7% (inactive). Further, the percent response of DMSO control in assay [3] was 111% (inactive). Moreover, the GFP response, % of DMSO in assay [5] is 95.6% (inactive). The double positive events in assay [6] turned out to be 60.6%. The vesicle binding response in assay [6] was 188% (inactive). The inhibition in assay [7] is -0.33% (inactive); in assay [11], -1.47% (inactive); in assay [15], -4% (inactive). Besides, the superoxide response (% of plate) in [8] is 121% (inactive). Further, the aptamer binding inhibition in [9] was 3% (inactive). Moreover, the results for the response in assay [10] and in [12] were -4.04% (inactive) and 0.8% (inactive), respectively. In addition, the binding (% of control) in assay [13] was 101% (inactive). Further, the efflux inhibition (fraction of control) in assay [14] is -0.06 (inactive). Also, the differentiation response in assay [16] is 0% (inactive).
Consider `CCC(NC(C)C)C(O)c1ccc(O)c(O)c1` (stereo not given), for which the percent of DMSO control GFP in assay [1] is 103% (inactive). Also, the GFP response vs DMSO is 102% (inactive) in [2] and 104% (inactive) in [4]. Besides, the percent response of DMSO control in [3] is 100% (inactive). Further, the GFP response, % of DMSO in assay [5] is 112% (inactive). The same compound gave a double positive events in assay [6] of 60.7%. Also, the vesicle binding response in [6] was 170% (inactive). The inhibition is -11.3% (inactive) in assay [7], -1.15% (inactive) in assay [11] and 2% (inactive) in [15]. Further, the superoxide response (% of plate) in [8] was 86.8% (inactive). Also, the aptamer binding inhibition in [9] is 4% (inactive). Besides, the response was 46% (active) in assay [10] and 0.42% (inactive) in assay [12]. For the same compound, in assay [13], the binding (% of control) is 105% (inactive). In addition, in [14], the efflux inhibition (fraction of control) was -0.04 (inactive). The differentiation response in [16] was -0.06% (inactive).
Take `CCCCC[C@H](O)/C=C/C1=C(CCCCCCC(=O)O)C(=O)CC1`: in assay [1], the percent of DMSO control GFP was 105% (inactive). In addition, the figures for the GFP response vs DMSO in assay [2] and in assay [4] were 106% (inactive) and 95.9% (inactive), respectively. For the same compound, the percent response of DMSO control in [3] is 101% (inactive). Besides, the GFP response, % of DMSO in assay [5] is 103% (inactive). The same compound gave a double positive events in assay [6] of 56.3%. Also, in assay [6], the vesicle binding response is 98.4% (inactive). Besides, the inhibition in assay [7] was -9.13% (inactive); in [11], 1.77% (inactive); in assay [15] it was 3% (inactive). The superoxide response (% of plate) in assay [8] was 99.9% (inactive). The aptamer binding inhibition in assay [9] is 4% (inactive). The response in assay [10] was 2.65% (inactive); in assay [12] it was 31% (active). Moreover, the binding (% of control) in [13] was 101% (inactive). Further, the efflux inhibition (fraction of control) in [14] is 0.125 (inactive). Also, the differentiation response in [16] is -8.96% (inactive).
For `CC(C)CCn1c(N2CCc3ccccc3C2)nc2c1c(=O)[nH]c(=O)n2C`, the percent of DMSO control GFP in assay [1] was 92.6% (inactive). The GFP response vs DMSO in assay [2] was 128% (inactive); in [4], 83.1% (inactive). The percent response of DMSO control in [3] was 108% (inactive). Besides, the GFP response, % of DMSO in assay [5] was 83.3% (inactive). In addition, the double positive events in assay [6] amounted to 54.4%. In addition, in [6], the vesicle binding response is 184% (inactive). The figures for the inhibition in assay [7], in assay [11] and in assay [15] were -6.15% (inactive), 2.58% (inactive) and 12% (inactive), respectively. Further, in assay [8], the superoxide response (% of plate) is 98% (inactive). The aptamer binding inhibition in [9] was -2% (inactive). For the same compound, the response was -18.6% (inactive) in assay [10] and 2.15% (inactive) in [12]. In addition, the binding (% of control) in assay [13] was 104% (inactive). The efflux inhibition (fraction of control) in assay [14] is -0.24 (inactive). Also, in assay [16], the differentiation response is -4.91% (inactive).
For `Cc1coc2c1c(C)cc1oc(=O)c(Cc3ccccc3)c(C)c12`, the percent of DMSO control GFP in assay [1] was 100% (inactive). The GFP response vs DMSO is 98.7% (inactive) in assay [2] and 93.7% (inactive) in assay [4]. Further, the percent response of DMSO control in assay [3] is 102% (inactive). Further, the GFP response, % of DMSO in assay [5] is 101% (inactive). The same compound yielded a double positive events in assay [6] of 56.9%. Further, the vesicle binding response in assay [6] is 138% (inactive). Moreover, the inhibition in [7] is -11.8% (inactive); in [11], 16.9% (inactive); in [15], 1% (inactive). The superoxide response (% of plate) in assay [8] is 90.7% (inactive). The aptamer binding inhibition in [9] was -1% (inactive). Moreover, the response in [10] is -0.64% (inactive); in [12] it was 18.1% (active). Besides, the binding (% of control) in assay [13] was 97.9% (inactive). Also, the efflux inhibition (fraction of control) in assay [14] is -0.14 (inactive). Also, the differentiation response in assay [16] was -8.96% (inactive).
